For 4 molecules, AC50 and outcome results are on record in PubChem BioAssay (EPA / NIEHS).

Holding throughout (settings): mRNA level, 48 h; actives raise or lower the signal
Read-out in assay [1]: Cyclin D1 (CCND1), CCND1 (gene 595)
Briefly: LTEA_HepaRG_CCND1: Life Technologies and Expression Analysis (LTEA) Assay for Cyclin D1 (CCND1) using HepaRG (AID 2283451).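 For AC50: TaqMan qRT-PCR transcript level normalised to ACTB GAPDH and POLR2A housekeeping genes.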 The method, boiled down: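 Differentiated human HepaRG cells in serum-free induction medium were exposed 48 h to eight half-log concentrations up to 100 uM in 0.5% DMSO; mRNA quantified by TaqMan qRT-PCR, normalized to ACTB, GAPDH, POLR2A, fitted bidirectionally versus DMSO.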

Read-out in assay [2]: catalase (CAT), CAT (gene 847)
Briefly: LTEA_HepaRG_CAT: Life Technologies and Expression Analysis (LTEA) Assay for catalase (CAT) using HepaRG (AID 2283452). The method, boiled down:
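HepaRG cells in serum-free induction medium, 0.5% DMSO vehicle, exposed 48 h in duplicate over 8 half-log concentrations from 100 uM. CAT mRNA measured by qRT-PCR, normalized to ACTB, GAPDH, POLR2A; bidirectional fit versus DMSO.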

Read-out in assay [3]: flavin-containing dimethylaniline monooxygenases 3 (FMO3), FMO3 (gene 2328)
Briefly: LTEA_HepaRG_FMO3: Life Technologies and Expression Analysis (LTEA) Assay for flavin-containing dimethylaniline monooxygenases 3 (FMO3) using HepaRG (AID 2283453). The gist of the method: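 Differentiated HepaRG cells in serum-free induction medium, exposed 48 h in duplicate to 8 half-log concentrations up to 100 uM in 0.5% DMSO. FMO3 mRNA by qRT-PCR, normalized to ACTB, GAPDH, POLR2A; bidirectional fit vs DMSO.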

Read-out in assay [4]: Cytochrome P450 (CYP1A1), CYP1A1 (gene 1543)
Briefly: LTEA_HepaRG_CYP1A1: Life Technologies and Expression Analysis (LTEA) Assay for Cytochrome P450 (CYP1A1) using HepaRG (AID 2283454). The method, boiled down: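 Differentiated HepaRG cells in serum-free induction medium were exposed in duplicate for 48 h to eight half-log concentrations up to 100 uM in 0.5% DMSO. CYP1A1 mRNA was quantified by TaqMan qRT-PCR, normalized to ACTB, GAPDH and POLR2A.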

Read-out in assay [5]: CFLAR gene, CFLAR (gene 8837)
Briefly: LTEA_HepaRG_CFLAR: Life Technologies and Expression Analysis (LTEA) Assay for CFLAR gene using HepaRG (AID 2283455). The method, boiled down: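 Differentiated HepaRG cells in serum-free induction medium were exposed 48 h in duplicate to eight half-log concentrations up to 100 uM in 0.5% DMSO; mRNA measured by TaqMan qRT-PCR, normalized to ACTB, GAPDH, POLR2A; bidirectional fitting versus DMSO.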

Read-out in assay [6]: Forkhead box O1 (FOXO1), FOXO1 (gene 2308)
Briefly: LTEA_HepaRG_FOXO1: Life Technologies and Expression Analysis (LTEA) Assay for Forkhead box O1 (FOXO1) using HepaRG (AID 2283456). The gist of the method:
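Differentiated HepaRG cells, in serum-free induction medium with 0.5% DMSO, exposed 48 h in duplicate to 8-point half-log series from 100 uM. FOXO1 mRNA measured by TaqMan qRT-PCR, normalized to ACTB, GAPDH, POLR2A; bidirectional fit versus DMSO.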

Read-out in assay [7]: Forkhead box O3 (FOXO3), FOXO3 (gene 2309)
Briefly: LTEA_HepaRG_FOXO3: Life Technologies and Expression Analysis (LTEA) Assay for Forkhead box O3 (FOXO3) using HepaRG (AID 2283459). The method, boiled down: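 Differentiated human HepaRG cells, 48 h post-plating, exposed in duplicate for 48 h in serum-free induction medium; 8-point half-log series from 100 uM in 0.5% DMSO. FOXO3 mRNA by TaqMan qRT-PCR, normalized to ACTB/GAPDH/POLR2A; bidirectional fit versus DMSO.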

Read-out in assay [8]: growth arrest and DNA damage 45 (GADD45B), GADD45B (gene 4616)
Briefly: LTEA_HepaRG_GADD45B: Life Technologies and Expression Analysis (LTEA) Assay for growth arrest and DNA damage 45 (GADD45B) using HepaRG (AID 2283461). The method, boiled down:
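Differentiated HepaRG cells, plated 48 h then switched to serum-free induction medium, were exposed 48 h in duplicate to eight half-log concentrations from 100 uM in 0.5% DMSO; mRNA quantified by qRT-PCR, normalized to ACTB/GAPDH/POLR2A, bidirectional fit versus DMSO.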

Read-out in assay [9]: ABC Transporter (ABCB11), ABCB11 (gene 8647)
Briefly: LTEA_HepaRG_ABCB11: Life Technologies and Expression Analysis (LTEA) Assay for ABC Transporter (ABCB11) using HepaRG (AID 2283463). The gist of the method: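 Differentiated human HepaRG cells in serum-free induction medium, dosed in duplicate for 48 h. Eight-point half-log series from 100 uM in 0.5% DMSO; ABCB11 mRNA by qRT-PCR, normalized to ACTB, GAPDH, POLR2A, fitted bidirectionally versus DMSO.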

Read-out in assay [10]: ABC Transporter (ABCC2), ABCC2 (gene 1244)
Briefly: LTEA_HepaRG_ABCC2: Life Technologies and Expression Analysis (LTEA) Assay for ABC Transporter (ABCC2) using HepaRG (AID 2283464). The gist of the method: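 HepaRG cells were plated 48 h, switched to serum-free induction medium, then exposed in duplicate for 48 h to 8 concentrations (top 100 uM, half-log steps, 0.5% DMSO). ABCC2 mRNA was measured by qRT-PCR normalized to ACTB/GAPDH/POLR2A; bidirectional fitting versus DMSO.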

Read-out in assay [11]: Broad substrate specificity ATP-binding cassette transporter ABCG2 (Homo sapiens) (UniProt Q9UNQ0)
Briefly: LTEA_HepaRG_ABCG2: Life Technologies and Expression Analysis (LTEA) Assay for ABC Transporter (ABCG2) using HepaRG (AID 2283465). The gist of the method:
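Differentiated HepaRG cells were exposed for 48 h in serum-free induction medium to 8 half-log concentrations, top 100 uM, in 0.5% DMSO. ABCG2 mRNA was measured by qRT-PCR, normalized to ACTB, GAPDH and POLR2A, with bidirectional fitting versus DMSO.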

Read-out in assay [12]: ATP-citrate lyase (ACLY), ACLY (gene 47)
Briefly: LTEA_HepaRG_ACLY: Life Technologies and Expression Analysis (LTEA) Assay for ATP-citrate lyase (ACLY) using HepaRG (AID 2283466). The gist of the method: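 Differentiated HepaRG cells exposed 48 h in serum-free induction medium to eight half-log concentrations up to 100 uM in 0.5% DMSO, duplicates. Transcript measured by Fluidigm TaqMan qRT-PCR, normalized to ACTB, GAPDH, POLR2A; bidirectional fit versus DMSO.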

Read-out in assay [13]: Peroxisomal acyl-coenzyme A oxidase 1 (ACOX1) gene, ACOX1 (gene 51)
Briefly: LTEA_HepaRG_ACOX1: Life Technologies and Expression Analysis (LTEA) Assay for Peroxisomal acyl-coenzyme A oxidase 1 (ACOX1) gene using HepaRG (AID 2283467). The gist of the method: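 HepaRG cells, plated 48 h then switched to serum-free induction medium, were exposed in duplicate for 48 h to 8-point half-log concentrations up to 100 uM in 0.5% DMSO. ACOX1 mRNA was measured by qRT-PCR, normalized to ACTB/GAPDH/POLR2A, and fitted bidirectionally versus DMSO.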

Read-out in assay [14]: Alkaline Phosphatase, Placental (ALPP) gene, ALPP (gene 250)
Briefly: LTEA_HepaRG_ALPP: Life Technologies and Expression Analysis (LTEA) Assay for Alkaline Phosphatase, Placental (ALPP) gene using HepaRG (AID 2283468). The method, boiled down: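 Differentiated human HepaRG cells were plated and cultured 48 h, then exposed in duplicate for 48 h in serum-free induction medium to eight half-log concentrations from 100 uM in 0.5% DMSO. ALPP mRNA was measured by TaqMan qRT-PCR, normalized to ACTB, GAPDH, POLR2A.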

Read-out in assay [15]: Bcl-2 (BAD) gene, BAD (gene 572)
Briefly: LTEA_HepaRG_BAD: Life Technologies and Expression Analysis (LTEA) Assay for Bcl-2 (BAD) gene using HepaRG (AID 2283469). The gist of the method: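 Differentiated HepaRG cells were exposed in duplicate in 0.5% DMSO for 48 h to eight-point half-log concentrations up to 100 uM. BAD mRNA was measured by Fluidigm TaqMan qRT-PCR, normalized to ACTB, GAPDH and POLR2A, and fitted bidirectionally against DMSO.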

Read-out in assay [16]: Bcl-2 (BAX) gene, BAX (gene 581)
Briefly: LTEA_HepaRG_BAX: Life Technologies and Expression Analysis (LTEA) Assay for Bcl-2 (BAX) gene using HepaRG (AID 2283470). The method, boiled down: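 HepaRG (human liver), 48 h exposure, duplicate wells. 8-pt curve, half-log from 100 uM, 0.5% DMSO. BAX transcript by TaqMan qRT-PCR; ACTB/GAPDH/POLR2A normalization; gain or loss vs DMSO baseline.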

Read-out in assay [17]: growth arrest and DNA damage 45 (GADD45A), GADD45A (gene 1647)
Briefly: LTEA_HepaRG_GADD45A: Life Technologies and Expression Analysis (LTEA) Assay for growth arrest and DNA damage 45 (GADD45A) using HepaRG (AID 2283458). The method, boiled down: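 Cells plated and cultured 48 h, switched to serum-free induction medium, then dosed for 48 h (100 uM top, half-log dilutions, 0.5% DMSO). RNA was isolated and transcript measured by Fluidigm qRT-PCR.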

Read-out in assay [18]: ABC Transporter (ABCB1), ABCB1 (gene 5243)
Briefly: LTEA_HepaRG_ABCB1: Life Technologies and Expression Analysis (LTEA) Assay for ABC Transporter (ABCB1) using HepaRG (AID 2283460). The method, boiled down: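 HepaRG cells exposed in duplicate for 48 h in serum-free induction medium to eight half-log concentrations up to 100 uM in 0.5% DMSO. ABCB1 mRNA quantified by qRT-PCR, normalised to ACTB, GAPDH and POLR2A; fitted bidirectionally versus DMSO.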

Activity calls are given as the source filed them. Rule for the calls: active = hit-call score of the fitted dose curve at least 0.9, where 1 is the maximum; inactive = score below 0.9.

Sequence of Broad substrate specificity ATP-binding cassette transporter ABCG2 (Homo sapiens) (Q9UNQ0 whole entry, looked up): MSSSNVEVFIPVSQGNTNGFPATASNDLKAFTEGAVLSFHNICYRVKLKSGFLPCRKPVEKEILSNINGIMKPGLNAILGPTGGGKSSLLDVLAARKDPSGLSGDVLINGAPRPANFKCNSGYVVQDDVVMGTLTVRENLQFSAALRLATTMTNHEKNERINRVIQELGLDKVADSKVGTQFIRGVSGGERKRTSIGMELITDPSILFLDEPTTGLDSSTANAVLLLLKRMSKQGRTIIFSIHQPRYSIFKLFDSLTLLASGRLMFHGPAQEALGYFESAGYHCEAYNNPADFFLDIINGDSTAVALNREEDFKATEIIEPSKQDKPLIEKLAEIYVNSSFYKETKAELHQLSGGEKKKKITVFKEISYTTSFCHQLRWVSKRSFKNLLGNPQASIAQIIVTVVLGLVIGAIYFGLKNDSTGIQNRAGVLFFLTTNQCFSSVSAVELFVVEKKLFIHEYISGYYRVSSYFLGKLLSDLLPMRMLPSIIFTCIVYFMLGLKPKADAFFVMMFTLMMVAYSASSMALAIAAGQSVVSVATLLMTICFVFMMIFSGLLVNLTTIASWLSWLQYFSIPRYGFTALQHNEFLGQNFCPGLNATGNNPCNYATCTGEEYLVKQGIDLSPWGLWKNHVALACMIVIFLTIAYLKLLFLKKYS

As usually defined, the AC50 is the concentration at which the activity in the assay is half-maximal. For `COc1cc(C=O)cc2c1[C@H](COC(N)=O)[C@]1(OC(C)=O)ON2C[C@H]2[C@@H]1N2C(C)=O`, the AC50 in [1] is 50 µM (active); in [2] it was 0.412 µM (active); in assay [3] it was 76.5 µM (active); in assay [4] it was 4.09 µM (active); in assay [6] it was 3.75 µM (active); in assay [7] it was 3.8 µM (active). For the same molecule, the half-maximal activity concentration (AC50) is 92.3 µM (active) in assay [8], 0.38 µM (active) in [9], 94.2 µM (active) in assay [13] and 89.3 µM (active) in assay [15]. Besides, the outcome in assay [5], in assay [10], in [11], in [12], in assay [14] and in [16] was inactive.

As for `CC(C)(C)OOC(C)(C)CCC(C)(C)OOC(C)(C)C`, the result in assay [1], in [2], in assay [3], in assay [5], in [17] and in assay [7] was inactive. Besides, the result in [18], in [8], in [9], in assay [10], in [11] and in assay [12] was inactive. Also, the molecule was called inactive in assay [13], in [14], in assay [15] and in assay [16]. For the same molecule, the half-maximal activity concentration (AC50) in [4] was 64.2 µM (active).

For `O=C(Oc1ccc(Br)cc1)N1CCN2CCC1CC2`, the call in assay [1], in assay [2], in assay [3], in assay [5], in assay [6] and in [7] was inactive. In addition, the outcome in [10], in assay [11], in [13], in assay [14], in assay [15] and in assay [16] was inactive. In addition, the AC50 in [4] was 65.1 µM (active); in [12], 73.5 µM (active).

With `CCNS(=O)(=O)C(F)(F)C(F)(F)C(F)(F)C(F)(F)C(F)(F)C(F)(F)C(F)(F)C(F)(F)F`, the molecule was called inactive in assay [1], in assay [2], in assay [5], in assay [6], in assay [7] and in assay [10]. For the same molecule, the molecule was classed as inactive in [11], in [12], in assay [13], in assay [14], in [15] and in assay [16]. For the same molecule, the values for the AC50 in [3], in assay [4] and in assay [9] were 75.9 µM (active), 69.3 µM (active) and 23.7 µM (active), respectively.
